Screening results as filed in PubChem BioAssay.
IL-2 act: qHTS of IL-2 Activators; IL-2 activation reporter assay, cell-based qHTS; stimulated with anti-CD3/CD4/CD28 beads; in transgenic mouse T cells; activation, % (series mostly up to about 46 µM); hit rate 0.065% among 360,000; AID 652025, 2013; in the data active = activation above about 50%; inconclusive = mostly about 30% to 49%
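Unstimulated transgenic mouse T cells, 750 per well, received compound and, after 60 minutes, anti-CD3/anti-CD4 bead plus anti-CD28 stimulation. EGFP and DsRed were quantified after 18 hours.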
Chronic BCR inh: qHTS Assay to Find Inhibitors of Chronic Active B-Cell Receptor Signaling; Potency, µM (top dose mostly 46.1 µM), most hits filed as inhibitors; hit rate 0.05% among 340,000; AID 493014, 2011; ABC-DLBCL IkBa-CBG/CBR reporter, luminescence ratio, 4 h; active = well fitted inhibition curve with a large enough effect in the signal ratio, with a control signal flat, not every such curve was filed as active; inconclusive = small, poorly fitted or top-dose-only effect, or effect the other way, or a change in a side signal; the % refers to the signal ratio
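Doxycycline induced both beetle luciferases in TMD8 lymphoma cells; IKK-driven degradation limits the IkappaBalpha-fused green signal, while red luminescence normalises for cell number and nonspecific effects. Compounds tested up to 46 uM, 4 hrs.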
BRCA1 expr act: qHTS Assay to Identify Small Molecule Activators of BRCA1 Expression. hit rate 1.1% among 380,000. MCF7-BRCA1-FFLuc reporter, luminescence, 48 h; response scale: scaled: vehicle 0%, 10 µM genistein 100%. Potency, µM (doses to about 46.1 µM), most hits filed as activators; also: nearly all actives have a fitted effect of over 80% in size
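48 h compound treatment of MCF7-BRCA1-FFLuc cells (phenol-red free MEM, 37 °C), then 15 min with luciferase substrate and luminescence imaging.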
Nrf2 ARE act: qHTS of Nrf2 Activators; AREc32 ARE-luciferase reporter (MCF7-derived line), luminescence, 24 h; Potency, µM (highest dose often 46.1 µM), hits mostly activators; AID 624171, 2012; hit rate 0.31% among 410,000; also: nearly all actives have a fitted effect of over 65% in size
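Reporter line AREc32 (ARE-Fluc), seeded overnight in OPTI-MEM with 5% FBS; compound pin-transferred, 24 hr at 37 deg C, 5% CO2; luminescent read-out.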
Integrin act MD: qHTS for Activators of Integrin-Mediated Alleviation for Muscular Dystrophy; alpha7betagal myoblasts, beta-gal FDG fluorescence, 48 h; Potency, µM (highest dose often 38.3 µM), usual class: activators; hit rate 0.064% among 350,000; also: nearly all actives have a fitted effect of over 60% in size
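Alpha7betagal+/- myoblasts (passage 13) were plated 16-24 hr, then exposed to compounds (1:260 dilution of DMSO stock) for 48 hours at 37C. After MPER lysis, β-galactosidase reporter activity was read as FDG fluorescence (ex 480/em 540) after 30 minutes.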
N370S GC mod: qHTS Assay for Inhibitors and Activators of N370S glucocerebrosidase as a Potential Chaperone Treatment of Gaucher Disease. hit rate 0.092% among 330,000. N370S GC spleen homogenate, 4MU-glucoside fluorescence. Lysosomal acid glucosylceramidase (Homo sapiens), P04062. AID 2101, 2009. Potency, µM (top dose mostly 59.4 µM), hits mostly inhibitors
Hits are given with their value; – = inactive; ? = inconclusive; · = no result given; [ ] = remark or other dose. Only some compounds are listed: those with a hit (about 1.4% of all), similar ones and a draw of the others. Unless noted, calls follow the shape of the dose curve; as a rule, active = well fitted curve in the direction sought with a large enough effect; inconclusive = small, poorly fitted or top-dose-only effect, or another doubt; inactive = no such curve, though single readings can be large; an effect the other way counts as inactive or inconclusive.

SMILES	IL-2 act	Chronic BCR inh	BRCA1 expr act	Nrf2 ARE act	Integrin act MD	N370S GC mod
OCCCCCN=c1cc(-c2ccccc2)oc2ccc(Cl)cc12	–	?	–	–	–	–[12.8 µM]
Oc1ccc(Cl)cc1CNCC1CCCO1 (centres undefined)	–	?	–	–	–	–
Cc1csc(SCC(=O)Nc2nccs2)n1	–	–	–	–	–	–
COc1ccc(CN(C)CCCn2cnc3c(SC)ncnc32)cc1OC	–	·	–	–	–	·
CNc1ccc(Br)cc(C(=O)/C=C/c2ccc(Cl)cc2Cl)c1=O	–	?	–	8.91µM	–	–
CCCCc1c(C)c2ccc(OCC(C)=O)cc2oc1=O	–	?	?	–	–	–
Cc1ccc(/C=C/C(=O)NCc2cccs2)c(C)c1	–	?	10µM	–	–	–
Cc1ccc(S(=O)(=O)N2CCN(c3nc(-c4cncs4)nc4ccccc34)CC2)cc1	·	·	–	·	·	·
Clc1cccc(CNc2ncnc3nc[nH]c23)c1	·	·	–	·	·	·
COCCn1c(CNC(=O)c2cccc(C)c2)nc2cccnc21	·	·	·	–	·	·
CCOc1ccc(-c2n[nH]c(C(=O)NN)c2C)cc1	–	–	10µM	–	–	–
O=C(NCCc1ccccc1)/C(=N\O)c1ccccc1	–	?	1.3µM	–	–	–
CN(Cc1ccccc1)/[N+]([O-])=N/Oc1ccc([N+](=O)[O-])cc1[N+](=O)[O-]	·	·	–	·	·	·
CN(C)c1cccc(C(=O)N/N=C/c2ccoc2)c1	–	·	–	–	?	·
CC(C)C[C@@H](CC(=O)N[C@@H](CCC(=O)O)CC(=O)O)NC(=O)[C@@H]1CCCC[C@H]1NC(=O)C[C@H](CCCN)NC(=O)C[C@H](Cc1c[nH]c2ccccc12)NC(=O)[C@@H]1CNCC[C@H]1N	·	·	·	·	·	–
Cc1ccc(-c2nc(CS(=O)CC(=O)NCCc3ccc(Cl)cc3)c(C)o2)cc1 (centres undefined)	·	·	·	–	·	·
CN(N=O)c1ccc(C=C2C=Cc3ccccc32)cc1	–	·	?	–	–	·
CCOc1ccc(C(=O)Nc2cc(NC(=O)c3ccc(OCC)c(Cl)c3)cc(C(=O)O)c2)cc1Cl	–	–	–	–[9.22 µM]	–	–
COc1ccc(-c2cc(C(F)(F)F)nc(SCC(=O)NCc3ccc(OC)c(OC)c3)n2)cc1	·	·	–	–	·	·
CC1CC(C)(C)NC(=S)N1CCCC(=O)Nc1ccc2c(c1)OCCO2 (centres undefined)	–	?	13µM	–	–	–
O=C(Nc1ccccc1O)c1ccc(Cl)cc1	–	?	–	12.6µM	–	–
CCCCC(=O)Nc1nnc(/C=C/c2ccc(OC)cc2)s1	–	–	?	–	–	–
N#CCC(=O)N/N=C\c1ccccc1OC/C=C/c1ccccc1	–	?	2.5µM	–	–	–
O=C(CSc1nnc(-c2ccccc2Cl)o1)N1CCCC1	–	–	7.1µM	–	?	–
COc1ccc(CNC(=O)Nc2nc(C(N)Cc3ccc(C(F)(F)F)cc3)cs2)cc1 (centres undefined)	–	·	–	–	·	·
SMILES	IL-2 act	Chronic BCR inh	BRCA1 expr act	Nrf2 ARE act	Integrin act MD	N370S GC mod
Cc1ccc(S(=O)(=O)n2nc(-c3ccco3)nc2SCc2ccccc2)cc1	–	–	11µM	–	–	–
Cn1ncc(Cl)c1C(=O)Nc1cccc(Cl)c1	–	–	–	–	–	–
COc1ccc(S(=O)(=O)N(NC2=NS(=O)(=O)c3ccccc32)C(=O)C(C)C)cc1	–	–	–	–	2.5µM	–
CCc1noc(-c2ccc(N3CCC(C)CC3)c([N+](=O)[O-])c2)n1	·	·	8.91µM	–	·	·
Cc1ccc(C(=O)Nc2ccc(C(=O)O)cc2)cc1S(=O)(=O)NCc1ccccc1	535	?	–	–	?	–
CCOc1cccc(Nc2ccc([N+](=O)[O-])cn2)c1	–	?	–	–	–	–
O=C(CSCc1ccco1)N1CCc2ccccc21	–	?	2.5µM	?	–	–
Cn1c(C(=O)NCCC2=CCCCC2)cc2c(=O)n3ccccc3nc21	–	–	11.2µM	–	–	–
Fc1cccc(Cn2ccc(-c3ccc4c(c3)OCO4)n2)c1	–	–	10µM	–	–	–
CCc1nc2ccc(C(=O)N3CCN(S(=O)(=O)CC)CC3)cn2c1N(CC)Cc1cccc(Br)c1	–	·	–	–	·	·
O=C(CN1CCOCC1)Nc1ccccc1Sc1ccc(Cl)cc1	–	–	–	–	–	–
CC(C)(C)OC(=O)N/N=C\c1ccc(OC(=O)c2ccco2)cc1	–	–	7.9µM	–	–	–
O=C(O)c1cc(N=Cc2c(O)c3ccccc3oc2=O)ccc1O	–	?	–	–	7.1µM	–
COc1ccc(CN(Cc2ccccc2)C(=O)c2cccc(C#N)c2)cc1COc1ccc(NC(C)=O)cc1	·	·	–	·	·	·
CCOc1ccc2nc(N3CCOCC3)nc(C)c2c1	–	?	4.5µM	–	–	–
CC1CCCCN1C(=O)c1cc(-c2ccc(Cl)c(Cl)c2)on1 (centres undefined)	–	?	5.62µM	–	?	–
Cc1cc(C(=O)Nc2cnc3ccccc3c2)ccc1[N+](=O)[O-]	–	?	3.16µM	–	–	–
Cc1ccc2nc(NC(=O)COC(=O)c3ccncc3)sc2c1	–	–	8.9µM	–	–	–
COc1ccc(-n2c(C)cc(/C=C3\C(=O)NN(c4ccccc4)C3=O)c2C)cc1	–	–	–	–	–	–
COC(=O)c1cc(NC(=O)c2cccc(C(F)(F)F)c2)c(=O)oc1C/C=N/OCc1cccc(Cl)c1Cl	–	–	–	13µM	–	–
CC(C)(C)NC(=O)CSc1nc(-c2ccc(F)cc2)cs1	–	–	?	–	–	–
CC(=O)c1cccc(NC(=O)CCc2nc3sc4c(c3c(=O)[nH]2)CCCC4)c1	–	–	–	–	–	?
CCCCN1C(=O)/C(=C/C=C2\SCCN2C)SC1=S	–	?	7.08µM	–	–	–
Cc1ccccc1CNC(=O)Nc1ccc(Cl)cc1	–	?	7.1µM	–[9.22 µM]	–	–
Cc1ccc2c(cnn2C(=O)CCCC(=O)NC(C)c2ccccc2)c1 (centres undefined)	–	–	2.5µM	–	–	–
SMILES	IL-2 act	Chronic BCR inh	BRCA1 expr act	Nrf2 ARE act	Integrin act MD	N370S GC mod
Cc1ccc(NC(=O)c2sc3nc(CCl)[nH]c(=O)c3c2C)c(C)c1	–	–	11.2µM	–	–	–
CCN1CCc2nc(NC(=O)c3ccc4c(c3)OCCO4)sc2C1	–	?	4.47µM	–	–	–
N/C(=N\OC(=O)c1cccc(Br)c1)c1ccccn1	–	?	–	?	–	–
CCC1CCCCN1C(=O)c1cc(-c2ccc(Cl)c(Cl)c2)on1 (centres undefined)	–	?	11.2µM	–	–	–
O=C(Nc1ccc2c(c1)OCCO2)N1CCN(Cc2ccccc2)CC1	–	–	13µM	–	–	–
Clc1ccc(-c2nnc(-c3cccnc3)o2)cc1	–	?	7.9µM	–	–	–
c1cc2c(cc1OCCNC1CCCC1)CCC2	·	–	·	·	·	–
Cc1ccc(NC(=O)CSc2nccn2Cc2ccccc2)cc1C	–	–	8.91µM	–	–	–
